Structures are written as SMILES.

A short description of this experiment: probe aLefty1 binding on compound microarray – biochemical, small-molecule microarray, 635/667 nm fluorescence, primary screen (AID 1153).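 Also: score merges spot fluorescence with signal-to-noise ratio from the scanned slide images.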 As to conditions: higher = more signal.
The compound `CC(CO)N1C(=O)[C@@H]2C3C(=O)OCCC/C=C\[C@H]3OC23C=CCN(Cn2nnc4ccccc42)C(=O)[C@@H]13` (stereo partly drawn) came in with a composite z-score of -0.0035.
To `COC(=O)[C@@]1(Cc2ccc(OC)cc2)[C@H]2c3cc(C(=O)N(C)C)n(CCc4c[nH]c5ccc(O)cc45)c3C[C@H]2CN1C(=O)c1ccccc1` belongs 0.825.
The value for `O=c1cccc(-c2cccc(Cl)c2)o1` was -0.0057; that for `O=C1O[C@H](c2ccccc2)[C@H](c2ccccc2)N2[C@H]1[C@@H](C(=O)O)[C@]1(C(=O)Nc3ccccc31)[C@H]2c1ccc(O)cc1` was -0.0501.
The value for `COCCOC(=O)N1C(=O)[C@@]2(c3ccccc31)[C@H](C(=O)N1CCN(c3ncccn3)CC1)[C@H]1C(=O)O[C@H](c3ccccc3)[C@H](c3ccccc3)N1[C@@H]2c1ccc(OCCO)cc1` was -0.244.
As to `CCOC(=O)C1=C[C@@H](c2ccccc2)N(S(=O)(=O)c2ccc(C)cc2)[C@H]1c1cccc(Cl)c1`, the composite z-score turned out to be 0.409.
Compound `O=C1c2ccccc2[C@](Cc2ccccc2I)(C(=O)NCCN2CCOCC2)[C@H](c2ccc(CO)cc2)N1Cc1ccccc1` returned a composite z-score of 0.641.
As to `O=C(O)[C@H]1C[C@H]2C(=O)N3CCC[C@H]3C(=O)N2[C@H]1c1cccc(OCCO)c1`, the composite z-score was -0.017.
